Shown is part of a subset that was picked to be rich in hits.
VCAM1 TNFa pot = potentiators of TNFa-induced VCAM1 expression, primary screen, imaging, HUVEC, TNFa stimulus, immunofluorescence. activation, % at 2 µM. 93,000 compounds, 0.19% hits. HUVEC TNFa-stimulated VCAM-1 immunofluorescence, high-content imaging; scaled per plate to unstimulated/TNFa-only wells;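 active means activation above the screen mean plus 3 SD, with well images confirming the hit on visual review, cut at about 28% in these data, passing the limit was not always enough; inconclusive means activation above that limit but images do not confirm it; inactive means activation not above that limit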;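 further: signal is the number of cytoplasmic VCAM-1 stained grains per positive cell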
VCAM1 pot confirm = potentiators of TNFa-induced VCAM1 expression, confirmation, imaging, HUVEC, triplicate retest; shares compounds with VCAM1 TNFa pot; HUVEC TNFa-stimulated VCAM-1 immunofluorescence imaging; activation, % at 2 µM; 230 tested, under 10 active; AID 1034, 2008;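 active means activation above 30% in triplicate retests at 2 µM, then confirmed by visual review of the well images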
Large screens that a line does not name were inactive (follow-up assays come after a bar, where shown).

Cc1sc2nc(COC(=O)Cc3ccccc3)[nH]c(=O)c2c1C	none
O=C(c1ccncc1)C12CN3CN(CN(C3)C1)C2	none
O=P(/C(=N/O)N1CCOCC1)(N1CCOCC1)N1CCOCC1	none
O=[P+](Cc1ccccc1)Cc1ccccc1	none
Cc1ccc2cccc(OC(=O)N3CCCC3)c2n1	VCAM1 TNFa pot inconclusive | VCAM1 pot confirm inactive
CSc1ccc(CNC2CN3CCC2CC3)cc1 (stereo not drawn)	none
Cn1c(=O)cc(OCC(=O)N2CCN(Cc3ccc4c(c3)OCO4)CC2)c2ccccc21	none
CCCC12CN3CN(C1)CC(CCC)(C3)C2O (stereo not drawn)	VCAM1 TNFa pot 32.6 | VCAM1 pot confirm inactive
CN1CCc2nc3sc(C(=O)NC(C)(C)C)c(N)c3cc2C1	none
CC1N(O)C2CCCCCC2N1O (stereo not drawn)	none
